# A selection: hits, their analogues and other compounds. The true share with any hit is near 19%.
# DT40 TDP1 CPT = qHTS for Inhibitors of human tyrosyl-DNA phosphodiesterase 1 (TDP1): qHTS in cells in presence of CPT. 420,000 tested, 12% active. AID 686979, 2013. chicken DT40 Tdp1-/-;hTDP1 cells + 20 nM CPT, ATP luminescence, 48 h. Potency, µM (top dose mostly 46.2 µM), for inactives: at the highest dose activity change, negative = growth inhibition, usual class: inhibitors; further: potency means the concentration at half of the fitted maximal effect; nearly all actives have a fitted effect of over 55% in size
#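 Cell growth measured by CellTiter-Glo luminescence after a minimum 48 h, 37 C compound exposure with 20 nM CPT in Tdp1-knockout DT40 cells stably expressing hTDP1, seeded 400/well; qHTS titration format.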
# HT1080 IDH1KD tx = qHTS for induction of synthetic lethality in tumor cells producing 2HG: qHTS for the HT-1080-IDH1KD cell line; HT-1080 IDH1 knockdown viability, ATP luminescence, 48 h; Potency, µM (titrated, usually from 46.1 µM), for the others: at the top dose activity, negative = toxicity, hits mostly cytotoxic; 360,000 tested, 2% active; AID 686971, 2013;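 further: potency means the concentration at half of the fitted maximal effect; 0% = DMSO wells and -100% = cell-free medium wells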
#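 Assay cells: HT-1080 with IDH1 knockdown, 750 per well, RPMI/5% FBS. Exposure: 48 h at 37 °C following 2 h pre-incubation. Read: CellTiter-Glo luminescence; fitted concentration-response, curve class assigned.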
# ELG1 repair inh = qHTS screen for small molecules that inhibit ELG1-dependent DNA repair in human embryonic kidney (HEK293T) cells expressing luciferase-tagged ELG1; HEK293T ELG1-luciferase reporter, luminescence, 16 h; DNA damage induced by 5-fluorouridine; Potency, µM (highest dose often 46.1 µM), without a hit: at the top dose activity change, negative = inhibition, hits mostly inhibitors; 330,000 tested, 2.3% active; AID 504467, 2011; further: potency means the concentration at half of the fitted maximal effect; nearly all actives have a fitted effect of over 55% in size
#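 5-Fluorouridine DNA damage + compound/DMSO, 2,000 cells/well, 16 h, 37 °C/5% CO2. ONE-Glo, 30 min RT, luminescence. Readout = decrease in reporter signal.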
# IL-1B inflam inh = qHTS for Inhibitors of Inflammasome Signaling: IL-1-beta AlphaLISA Primary Screen; THP-1 LPS/ATP IL-1B secretion, AlphaLISA, 16 h; stronger effect = lower value; activity change, % at 57.5 µM; 360,000 tested, 4.7% active; in the data active means activity change below about -50%; inconclusive means mostly about -30% to -49%
#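 Secreted IL-1B measured by AlphaLISA bead assay after 16 h compound exposure of THP-1 cells; compounds (final up to 57.5 uM) added 1 h before LPS (250 ng/mL) and ATP (1.25 mM) stimulation; lower signal means less secretion.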
# DT40 TDP1 no CPT = qHTS for Inhibitors of human tyrosyl-DNA phosphodiesterase 1 (TDP1): qHTS in cells in absence of CPT. DT40 Tdp1-/- hTDP1 cells, no CPT, ATP luminescence, 48 h. Potency, µM (titrated, usually from 46.2 µM), for inactives: at the highest dose activity change, negative = growth inhibition, most hits filed as inhibitors. 420,000 tested, 15% active; further: potency means the concentration at half of the fitted maximal effect; nearly all actives have a fitted effect of over 55% in size
#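 Stably hTDP1-transfected Tdp1-null chicken DT40 cells were treated with library compounds minus camptothecin and grown for at least 48 hr at 37 °C, after which cellular ATP was quantified by luminescence.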
# HT1080-NT tox = qHTS for induction of synthetic lethality in tumor cells producing 2HG: qHTS for the HT-1080-NT fibrosarcoma cell line. Potency, µM (top dose mostly 46.1 µM), for inactives: at the highest dose activity, negative = less viability, actives largely listed as cytotoxic. 360,000 tested, 1.6% active. HT-1080-NT fibrosarcoma viability, CellTiter-Glo ATP luminescence, 48 h. AID 686970, 2013;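 further: NT is the 2HG producing partner of a matched IDH1 knockdown line; potency means the concentration at half of the fitted maximal effect; 0% = DMSO-treated cells and -100% = media-only wells without cells; nearly all actives have a fitted effect of over 55% in size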
#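 Viability of the 2HG-overproducing fibrosarcoma line after 48 hours of compound exposure at 37 degrees C was determined by luminescence with CellTiter-Glo, and concentration-effect curves were then fitted and categorized.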
# Numbers without * were called inactive; ? = inconclusive; . = not tested or not shown. Unless noted, the call rests on the fitted dose curve; in most records, active means well fitted curve in the direction sought with a large enough effect; inconclusive means small, poorly fitted or top-dose-only effect, or another doubt; inactive means no such curve, though single readings can be large; an effect the other way counts as inactive or inconclusive. Unless noted, on the % scale 0 is the no-effect control and ±100 the full control effect.
SMILES,DT40 TDP1 CPT,HT1080 IDH1KD tx,ELG1 repair inh,IL-1B inflam inh,DT40 TDP1 no CPT,HT1080-NT tox
CC1(C(=O)NS(=O)(=O)C2CC2)CCCN(C(=O)c2cccc(OC(F)(F)F)c2)C1 (centres undefined),?,17.9%,.,-63.8*,3.66µM*,0.6%
COc1cccc(CNC(=O)c2ccccc2SCC(=O)N2CCCC2)c1,-12.1%,8.2%,3.2%,-5.2,-4.0%,0.2%
CCOC(=O)c1c(NC(=O)CSc2nncs2)sc(C)c1-c1ccccc1,?,?,?,-14.5,?,-22.2%
CCN1CCN(C(=O)C2CCCN(c3ncnc4c3nc3n4CCCCC3)C2)CC1 (centres undefined),4.2%,13.2%,?,32.4,1.0%,8.6%
COC(=O)C[C@H]1C[C@H]2c3cc(NC(=O)C4CCOCC4)ccc3O[C@H]2[C@H](CO)O1,10.9%,0.2%,.,-1.1,2.4%,6.9%
COc1ccc(CC(=O)Nc2ccc(-c3cn4cccc(C)c4n3)cc2)cc1OC,?,-0.5%,?,-12.6,23.1µM*,1.5%
CCN1CCN(c2ncc3c(n2)CCN(Cc2sccc2C)C3)CC1,?,.,.,.,23.1µM*,.
COc1ccc(C(=O)N2CCCC(C)(C(=O)NS(=O)(=O)C3CC3)C2)cc1 (centres undefined),?,19.9%,.,23.5,1.46µM*,11.3%
Cc1cc2nc(-c3ccc(OCc4ccccc4C)cc3)cc(C(F)(F)F)n2n1,?,.,.,.,16.4µM*,.
O=C(/C=C/c1ccc(F)cc1)NCC1Cc2cccc(-c3ncccn3)c2O1 (centres undefined),?,.,.,.,18.4µM*,.
NC(=O)CC(NC(=O)c1ccccc1)c1ccc(N2CCN(c3ccc(F)cc3)CC2)c([N+](=O)[O-])c1 (centres undefined),18.4µM*,-5.8%,?,-12.4,8.2µM*,5.2%
Cc1ccccc1NC(=O)c1c(C)oc2ccc(O)c(CN3CCOCC3)c12,20.6µM*,.,.,.,23.1µM*,.
CCOc1ccc(CN(C)c2nc(-c3cccnc3)nc3ccccc23)cc1OC,13µM*,?,18.3µM*,-93.0*,?,-29.6%
O=C(Nc1ccccc1Cl)C1CCCN(c2ncnc3c2nc2n3CCCCC2)C1 (centres undefined),?,-10.3%,?,-62.6*,14.6µM*,-23.0%
CCc1nc2ccc(C(=O)NCCC(C)C)cn2c1N(C)Cc1nccs1,?,0.4%,.,-21.3,?,3.4%
CCCCN1C(=N)N([C@@H](CCC)CN2CCC[C@H]2CN2C(N)=NC[C@H]2C(C)C)C[C@H]1[C@H](C)CC,-14.6%,4.1%,1.5%,-16.9,?,2.5%
CCN(C(=O)c1cc(Cl)ccc1OC)C1CCCCC1,?,-14.7%,-2.3%,18.1,23.1µM*,-2.7%
CCCCN(C)C(=O)c1ccc(Nc2nc(C(N)Cc3ccccc3)cs2)nc1 (centres undefined),23.1µM*,-27.0%,.,-7.4,14.6µM*,23.1µM*
CCOC(=O)c1ccc(NC(=O)c2sc3nc(N4CCOCC4)c4c(c3c2N)CCCC4)cc1,?,-0.4%,-3.4%,16.9,16.4µM*,0.7%
Cc1ccccc1C(=O)NCCCCc1ccccc1,-25.5%,8.2%,3.5%,-22.9,-30.5%,1.0%
COc1ccccc1CNC(=O)COC(=O)CSc1ccc(C)c(C)c1,-11.0%,2.2%,7.1%,11.6,-12.4%,7.5%
Cc1nc(SCC(=O)Nc2ccc(Cl)cc2C(F)(F)F)[nH]c(=O)c1Cc1ccccc1,-22.7%,.,.,.,-24.8%,.
COc1cc(OC)c(CN2CCc3c([nH]c4ccccc34)C2)cc1Br,?,?,-15.9%,-0.5,?,16.4µM*
O=C(Nc1cc(-c2nc3cc(Cl)ccc3o2)ccc1Cl)c1cccc2ccccc12,1.1%,.,.,.,-6.9%,.
S=C(NCCCc1cnc[nH]1)NCCCN(Cc1ccc(Cl)cc1)c1ccc(-c2ccccc2)cn1,?,.,.,.,-18.9%,.
SMILES,DT40 TDP1 CPT,HT1080 IDH1KD tx,ELG1 repair inh,IL-1B inflam inh,DT40 TDP1 no CPT,HT1080-NT tox
O=C(CCc1ccc(Oc2cc([N+](=O)[O-])cc([N+](=O)[O-])c2)cc1)N1CCCCC1,?,-22.5%,13µM*,-20.3,?,-16.6%
O=C(Nc1cccc(C(=O)N2CCCCC2)c1)c1ccc(Cl)cc1,?,-5.9%,2.3%,15.7,20.6µM*,-7.2%
CCC1(c2ccccc2)NC(=O)N(CC(=O)NC2(C#N)CCCCC2)C1=O (centres undefined),-4.8%,1.1%,?,2.3,6.5%,1.1%
Cc1nn2c(=O)cc(COC(=O)c3ccccc3NC(=O)C(C)Oc3ccccc3)nc2s1 (centres undefined),?,.,.,.,-19.7%,.
COc1ccccc1CN(C)C(=O)CSCC(=O)Nc1ccccc1F,-25.0%,17.2%,-10.4%,3.6,-29.0%,2.0%
CN(C)S(=O)(=O)N(CC(=O)Nc1ccc(S(=O)(=O)N2CCCC2)cc1)c1ccccc1,-28.4%,-7.1%,-14.5%,-12.0,?,-0.6%
COc1cc(NC(=O)CCc2c(C)nc3c(c(C)nn3-c3ccccc3)c2C)cc(OC)c1OC,14.6µM*,.,.,.,11.6µM*,.
CCN(CC)C(=O)c1ccc(COc2ccccc2Cl)cc1,?,-12.7%,-2.1%,-58.8*,?,-3.0%
COc1ccc(NS(=O)(=O)c2cc(NC(=O)c3ccc(=O)[nH]n3)ccc2N2CCOCC2)cc1,?,12.0%,15.4%,3.5,?,0.6%
O=[N+]([O-])c1cc(Cl)cc2c1nc(NCCO)c1ccccc12,17.9%,?,?,-82.9*,?,?
Cc1ccc(NC(=O)C2CCCN(S(=O)(=O)c3cccc4nsnc34)C2)cc1C (centres undefined),?,.,.,.,18.4µM*,.
O=C(Nc1c(C(=O)Nc2ccccc2)cnn1-c1ccccc1)c1ccco1,-2.7%,-3.4%,?,12.2,-20.5%,0.0%
